Source: PubChem BioAssay AID1117362 (Southern Research Institute, 2015)
The campaign covered roughly 3,600 compounds. About 100 (2.8%) were called active. A selection follows. Values without a mark were called inactive.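 The calls were made as follows: active = inhibition above 30% at one or more concentrations, seen consistently on every test date; inconclusive = results that disagree between repeat test dates; inactive = the rest.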

test: biotin-GST/anti-GST TR-FRET signal inhibitors, dose response, artefact control for Vif-APOBEC3G degradation inhibitor project, biochemical (AID 1117362); details: TR-FRET counter screen; series mostly up to 100 µM; inhibition: at the top concentration;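 also: biotinylated GST protein used in place of GST-Vif 1-94 and biotin-A3G peptide; detects fluorescence quenchers or blockers of GST binding to anti-GST antibody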

SMILES | inhibition [%]
CN(CC(=O)Nc1cccc(F)c1)C(=O)c1cccc(-n2cccc2)c1 | -2.98
CCOc1ccc(NCC2CCOC(C)(C)C2)cc1 (configuration not stated) | 9.47
COc1cccc(-n2c(Cc3cc(=O)[nH]c(=O)[nH]3)nnc2SCC(=O)NC2CCCC2)c1 | -1.98
COc1ccc(S(=O)(=O)Cc2ccc(C(=O)N3CCN(c4ccccc4)CC3)o2)cc1 | 2.72
CCNc1ccc(Br)cc(C(=O)/C=C/c2ccc3c(c2)OCO3)c1=O | -2.1
COc1ccc2c(c1)c(=O)oc1cc(OCC(=O)N3CCC(C)CC3)ccc12 | -4.74
COC(=O)C(C)Sc1nnc(Cc2cc(=O)[nH]c(=O)[nH]2)n1-c1cc(C)ccc1C (configuration not stated) | 0.66
Cc1cc(C(=O)CCl)c(C)n1-c1c(C)n(C)n(-c2ccccc2)c1=O | 3.61
Cc1cc(C(=O)COC(=O)c2cc(O)c3ccccc3c2O)c(C)n1CC1CCCO1 (configuration not stated) | 6.11
Cc1cc(C(=O)CSc2nnnn2C)c(C)n1CCc1ccc(Cl)cc1 | 5.37
CCc1c(C)sc(NC(=O)c2cc(-c3ccco3)on2)c1C#N | 1.8
CCOc1ccc2[nH]c(=O)c(CN(Cc3ccco3)C(=O)c3ccc(Br)cc3)cc2c1 | -4.7
Cc1cc(C(=O)O)ccc1-n1c(C)ccc1C | 4.73
O=C(CCCCCN1C(=O)CCC1=O)Nc1ccc(Cl)c(C(F)(F)F)c1 | 3.39
CC(C)(C)OC(=O)N(Cc1ccccc1)Cc1cccc(OCc2cccc(NC(=O)c3ccccc3)c2)c1 | 1.79
CC1=C(C(=O)Nc2ccccc2F)C(c2ccsc2)C2=C(CC(c3ccccc3)CC2=O)N1 (configuration not stated) | 4.39
Cc1cc(C)nc(N/N=C/C2=C(N3CCOCC3)C(=C\c3ccc(Cl)cc3)/CC2)n1 | -0.34
Cc1ccc[n+](-c2[nH]c(=O)sc2/C=N/NC(=O)c2ccccc2[O-])c1 | 0.56
CCc1ccc2nc(N3CCN(C)CC3)c(C#N)cc2c1 | 4.9
Cc1ccc(NC(=O)CN(C)C(=O)c2cccc(-n3cccc3)c2)cc1 | 1.89
C=C(C)C(=O)Nc1cccc(C2=NOC3(C2)C[C@@H](C(N)=O)N(C(=O)CC(c2ccccc2)c2ccccc2)C3)c1 (some centres not stated) | -2.21
CCC(=O)N1N=C(c2ccc(NS(C)(=O)=O)cc2)CC1c1ccc(C)cc1 (configuration not stated) | 1.76

SMILES | inhibition [%]
CCOC(=O)c1cnn2c(N)c(C#N)nnc12 | 6.25
CCOC(=O)C1=C(C)N=C2SC(C(=O)OC)=CC(=O)N2C1c1cc(OC)c(OC)c(OC)c1 (configuration not stated) | 0.25
C=CCOC(=O)C1=C(C)NC(SCC(=O)Nc2ccccc2)=C(C#N)C1c1ccco1 (configuration not stated) | -0.21
COc1ccccc1NC(=O)CSc1nnc(Cc2cc(=O)[nH]c(=O)[nH]2)n1-c1ccccc1 | 4.67
Cn1nc(-c2ccc(Cl)cc2)c2cc(C(=O)N3CCN(c4ccccc4)CC3)sc21 | -21.1
CNc1c(C(=O)O)ccc2c1C(=O)c1ccccc1C2=O | -29.9
Cc1cc(C(=O)CSc2nnc(-c3ccccc3)n2Cc2ccc3c(c2)OCO3)c(C)n1C | -0.57
CCc1ccccc1NC(=O)c1cccc(NC(=O)/C=C/c2ccco2)c1 | -3.66
CCOc1ccc(-n2c(Cc3cc(=O)[nH]c(=O)[nH]3)nnc2SCC(=O)NC2CCCC2)cc1 | 0.17
N#CC1=C(N)OC2=C(CCC/C2=C/c2ccoc2)C1c1ccoc1 (configuration not stated) | 1.5
O=C(c1cc2n(n1)C(C(F)(F)F)CC(c1ccco1)N2)N1CCc2ccccc2C1 (configuration not stated) | -4.85
c1ccc2c(c1)CCCN2Cc1nnc2n1CCCCC2 | 18
Cc1cccc(C)c1NC(=O)CSc1nnc(-c2ccco2)c(-c2ccco2)n1 | 4.93
CCOC(=O)/C=C1\SCC(=O)N1CC(=O)NC(C)c1ccc(F)cc1 (configuration not stated) | 0.82
CC(/C=N/n1c(-c2ccncc2)n[nH]c1=S)=C\c1ccco1 | 7.56
O=C(C1CCCN1S(=O)(=O)c1cccc2cccnc12)N1CCN(c2ccccc2)CC1 (configuration not stated) | 18
O=[N+]([O-])c1cc(CN2CCOCC2)c2cccnc2c1O | 17.9
O=C(O)CCCCC1CCSS1 (configuration not stated) | -2.13
CCOc1ccc(-n2c(Cc3cc(=O)[nH]c(=O)[nH]3)nnc2SCC(N)=O)cc1 | 1.18
Cc1cc(C(=O)CSc2nnc(-c3ccco3)o2)c(C)n1Cc1ccco1 | 0.59
CCOc1ccc(Nc2nc3ccccc3n3nnnc23)cc1 | -1.63
CC(C)n1c(=NC(=O)c2ccco2)c(C#N)cc2c(=O)n3ccccc3cc21 | 7.91

SMILES | inhibition [%]
N#C/C(=C\c1ccc([N+](=O)[O-])o1)C(=O)Nc1ccc(F)cc1 | -4.89
O=C(O)Cc1ccc(N=Nc2c(O)c(C(=O)O)cc3ccccc23)cc1 | -2.75
Cc1cc(NC(=O)CCNS(=O)(=O)c2cc(Br)cnc2N)ccc1Br | 5.53
CC1(C)OC(=O)C(=C2CCCN2)C(=O)O1 | 2.43
CCOC(=O)C1CCN(C(=O)COc2ccc(S(=O)(=O)NC(C)C)cc2)CC1 | -2.82
C/C(N)=C(/C#N)C(=O)CSc1nnc(NC(C)C)s1 | 18.7
O=C(O)C1Nc2c(Cl)cc(Cl)c(Cl)c2C2C=CCC12 (configuration not stated) | 2.36
C=CCn1c(COc2ccc(F)cc2)nnc1SCC(=O)NC(=O)NCc1ccco1 | 0.17
O=C(NC1CCCC1)C(c1ccco1)N(Cc1ccccc1)C(=O)c1csnn1 (configuration not stated) | -2.57
CC(=O)Nc1ccc(S(=O)(=O)NCCSCc2ccco2)cc1 | -6.34
O=C(Nc1ccn(-c2ccccc2)n1)c1ccccc1Br | -3.02
CCOC(=O)N1CCN(C(=O)c2ccc3c(SCC(=O)O)c4c(nc3c2)CCC4)CC1 | 6.29
Cc1ccc(C2SCC(=O)N2Cc2cn3ccsc3n2)o1 (configuration not stated) | 0.01
C/C(=N\Nc1ccc(Cl)c(C(=O)O)c1)c1ccc[nH]1 | -6.35
CNc1ccccc(-c2ccc3cc4c(cc3n2)OCO4)c1=O | 6.22
COc1cc(CC(=O)OCC(=O)Nc2cccc([N+](=O)[O-])c2)cc(OC)c1OC | 5.53
Cc1ccc(N(CC(=O)NCCSCc2ccco2)S(=O)(=O)c2ccc(F)cc2)cc1 | 1.13
CCn1c(SCC(=O)Nc2cc(C)on2)nnc1-c1cccnc1 | 15
O=C(OC1CCCCC1)c1ccc2c(c1)C1C=CCC1C(C(=O)O)N2 (configuration not stated) | 15.7
COc1ccccc1/C=C(/CC(=O)NCc1ccccc1)c1nc2ccccc2s1 | 0.36
CCC(c1nnnn1Cc1ccco1)N(Cc1ccccc1OC)Cc1cc2cc(C)ccc2[nH]c1=O (configuration not stated) | -4.56
C=CCN=c1scc(-c2ccco2)n1/N=C/c1ccc(O)c(O)c1O | 7.15

SMILES | inhibition [%]
COC(=O)c1ccc(COc2ccccc2/C=C(\C#N)C(=O)Nc2c(C)cc(C)cc2C)cc1 | -3.51
COC(C(=O)C(O)C(C)O)C1Cc2cc3cc(OC4CC(OC5CC(O)C(O)C(C)O5)C(O)C(C)O4)c(C)c(O)c3c(O)c2C(=O)C1OC1CC(OC2CC(OC3CC(O)C(OC)C(C)O3)C(O)C(C)O2)C(O)C(C)O1 (configuration not stated) | -1.16
COc1ccc(C2=CC(c3ccc(Cl)cc3)n3cnnc3N2)cc1OC (configuration not stated) | -9.19
CN(C)c1ccc(NC(=O)CSc2nc3ccccc3c(=O)n2C2CCCCC2)cc1 | 2.21
O=C1C2C3CCCC3=C3CCCC3C2C(=O)N1c1ccccc1 (configuration not stated) | 5.45
Cn1cccc1C(=O)NC(=O)COC(=O)CC12CC3CC(CC(Br)(C3)C1)C2 | 4.29
CC(C)OC(=O)c1cccc(C(=O)O)n1 | 0.71
O=C(c1cc(-c2ccco2)on1)N1CCN(c2ccccc2)CC1 | -4.83
COCCCNC(=O)/C(C#N)=C/c1ccc(OCC(=O)O)c(OC)c1 | 5.26
O=C(NCc1ccccn1)c1coc(=O)c(Br)c1 | -1.46
COCc1cc(C)nc(NCCO)c1C#N | 0.98
Cc1cc2ccccc2n1CCNC(=O)C1CCCCC1 | 22.4
CCCCC(=O)NC(=S)Nc1cc(C(=O)O)ccc1Cl | 2.22
CCOC1(OCC)N=C(N)C2(C#N)C(c3cccc(OC)c3OC)C12C#N (configuration not stated) | 5.56
CC(=O)C1=C(C)NC(C)=C(C(C)=O)C1c1cccs1 | 0.1
COc1ccc(-c2ccc(C#N)c(SCC(=O)Nc3sc4c(c3C#N)CCC4)n2)cc1OC | 2.31
COc1ccc(CCNC(=O)CN2CCCc3ccccc32)cc1OC | 18.5
Clc1ccc(OCc2nn3c(-c4ccco4)nnc3s2)c(Cl)c1 | -1.9
CN1CCC(N(C)C(=O)COc2ccccc2-c2ccccc2)CC1 | 5.49
CCOC(=O)c1sc2nc(CC(=O)OC)nc(NCc3ccco3)c2c1C | 6.59
CCc1ccc(CC)c(S(=O)(=O)Nc2ccc(C(=O)O)c(O)c2)c1 | 4.62
COCCNC(=O)c1ccc(CS(=O)(=O)c2c(Cl)cccc2Cl)o1 | 4.28

SMILES | inhibition [%]
Cc1occc1-c1nnc(SCC(=O)N2CCN(c3ccccc3)CC2)n1C | 11.3
O=C(COC(=O)c1c2c(nc3ccccc13)/C(=C\c1ccco1)CC2)NC1CCCC1 | 7.73
CCN(C(=O)c1coc(=O)c(Br)c1)c1ccc2c(c1)OCO2 | 25.4
Cc1cc(S(=O)(=O)N(Cc2ccccn2)Cc2ccco2)ccc1-n1cnnn1 | 4.56
CC(=O)c1cccc(NC(=O)CN2C(=O)NC3(CCCCCCC3)C2=O)c1 | 5.93
Cc1nc2ncccn2c1-c1csc(NCc2ccco2)n1 | 28.8
CCOC(=O)C1CCCN(C(=O)c2ccc(CNc3c(N4CCC(C)CC4)c(=O)c3=O)cc2)C1 (configuration not stated) | -4.81
O=C(O)/C=C/C(=O)Nc1cccnc1 | 0.54
COc1ccc2[nH]c(=O)c(CN(Cc3ccco3)C(c3nnnn3Cc3ccccc3)C(C)C)cc2c1 (configuration not stated) | 8.05
Cc1ccccc1NC(=O)c1c(C)[nH]c(=S)c(C#N)c1-c1ccco1 | -2.56
CC(=O)Nc1ccc(NC(=O)C(C)OC(=O)CC23CC4CC(CC(Br)(C4)C2)C3)cc1 (configuration not stated) | 2.41
CCCCn1c(=NC(=O)c2cccnc2)c(C#N)cc2c(=O)n3cccc(C)c3nc21 | 11.7
Cc1ccc(N2C(=O)/C(=C\c3ccco3)SC2=S)cc1 | -2.25
COc1ccc2ccccc2c1C1CC(=O)N2CN(Cc3ccco3)CSC2=C1C#N (configuration not stated) | 4.69
COc1ccc(-n2c(C)cc(C(=O)CSc3nn4c(=O)c(C(C)(C)C)nnc4s3)c2C)cc1 | -3.69
CCOC(=O)C1CCN(C(c2cccs2)c2sc3nc(C)nn3c2O)CC1 (configuration not stated) | -0.51
Cc1ccc(-n2c(C)cc(C(=O)OCC(=O)N(CC(C)C)C3CCS(=O)(=O)C3)c2C)cc1 (configuration not stated) | 3.83
O=C(COC(=O)/C=C/c1ccco1)Nc1ncc(C(F)(F)F)cc1Cl | -4.53
CC1(C)CCCN(C(=O)c2coc(=O)c(Br)c2)C1 | 1.09
